PubChem BioAssay (NCATS)
Results filed as inconclusive are left out. Where a call stands in place of a potency, no number is given. Calls of active or inactive are those of the source. Calls follow the shape of the full dose curve; tested in HEK293 reporter line.

Assay: qHTS for Inhibitors of the Functional Ribonucleoprotein Complex (vRNP) of Lassa (LASV) Arenavirus: LASV Primary Screen - GLuc reporter signal (AID 1347082); also: nearly all actives have a fitted effect of over 60% in size
Settings: LASV minigenome vRNP, Gaussia luciferase reporter; series mostly up to 57.5 µM
Potency is read from the fitted curve at half-maximal effect.

Row | SMILES | Potency
1 | Clc1ccc2ncc(-c3cccc(NC4CNC4)n3)n2c1 | inactive
2 | Clc1ccc(-c2nc3sccn3c2C=NOCc2ccc(Cl)c(Cl)c2)cc1 | inactive
3 | CCCN(CCC)c1c([N+](=O)[O-])cc(S(N)(=O)=O)cc1[N+](=O)[O-] | inactive
4 | O=C(C=Cc1c(C(=O)O)[nH]c2cc(Cl)cc(Cl)c12)Nc1ccccc1 | inactive
5 | CC(=O)N[C@@H](Cc1ccc(O)cc1)C(=O)O | inactive
6 | CN(C)c1ccc(Nc2nc(N)n(C(=O)c3c(F)cccc3F)n2)cc1 | inactive
7 | N#CCNC(=O)c1ccc(-c2ccnc(Nc3ccc(N4CCOCC4)cc3)n2)cc1 | inactive
8 | CC(=O)Oc1ccccc1C(=O)O | inactive
9 | [O-][n+]1cccc(/C(Cl)=N/OC[C@@H](O)CN2CCCCC2)c1 | inactive
10 | CC(C)C[C@H](NC(=O)CNC(=O)c1cc(Cl)ccc1Cl)B(O)O | 7.69 µM (active)
11 | Nc1ccccc1N | inactive
12 | CC(C)(C)C(=O)Oc1ccc2c(c1)nc(NC(=O)c1cccc([N+](=O)[O-])c1)n2CCCO | inactive
13 | c1ccc(-c2nn3c(c2-c2ccnc4cc(OCCN5CCOCC5)ccc24)CCC3)nc1 | inactive
14 | CCN(CC)CCc1nc(-c2ccccc2)no1 | inactive
15 | CC(C)(c1ccc(O)cc1)c1ccc(O)cc1 | inactive
16 | CC(C)=CCCC(C)=CCCC(C)=CCSc1ccccc1C(=O)O | 5.44 µM (active)
17 | OCc1c[nH]c2ccccc12 | inactive
18 | Nc1cc(C(F)(F)F)c(-c2cc(N3CCOCC3)nc(N3CCOCC3)n2)cn1 | 1.93 µM (active)
19 | O=C(O)CNC(=O)CNC(=O)CNC(=O)CSC(=O)c1ccccc1 | inactive
